# Measurements: PubChem BioAssay (NCATS)
# Inconclusive results are not listed. Active and inactive are the calls of the source. Unless noted, calls come from the whole dose curve; as a rule, active = well fitted curve in the direction sought with a large enough effect; inconclusive = small, poorly fitted or top-dose-only effect, or another doubt; inactive = no such curve, though single readings can be large; an effect the other way counts as inactive or inconclusive.
# Tests used:
# [1] = NS1 protein of Zika virus - qHTS assay to identify small molecule inhibitors in human HEK 293 cells (AID 1347053); details: HEK293 ZIKV MR766 infection, NS1 TR-FRET, 24 h; series mostly up to 46.1 µM;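 note: plate controls were infected untreated cells for no effect and uninfected cells for full effect; nearly all actives have a fitted effect of over 55% in size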
# Outline: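 HEK 293; 20 h pre-culture, 37 C/5% CO2; cpd 1 h pre-infection; ZIKV MR766, MOI = 0.5, 24 h, 37 C; TR-FRET NS1 readout (two anti-NS1 Abs); norm. to no-virus vs infected.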
# [2] = qHTS of pediatric cancer cell lines to identify multiple opportunities for drug repurposing: Primary screen for Saos-2 cells (AID 1347097); details: Saos-2 viability, CellTiter-Glo ATP luminescence, 48 h; note: potency is the fitted concentration of half-maximal effect; nearly all actives have a fitted effect of over 40% in size
# Outline: (§1)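 Luminescence from CellTiter-Glo served as readout of metabolically active cells after 48 h compound exposure. Titrations: MIPE 11-point, from 0.78 nM; NPC 8-point, from 0.59 nM (final). Concentration-response curves came straight from the primary screen.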
# [3] = qHTS of pediatric cancer cell lines to identify multiple opportunities for drug repurposing: Primary screen for SK-N-SH cells (AID 1347098); details: SK-N-SH viability, CellTiter-Glo luminescence, 48 h; note: potency is the fitted concentration of half-maximal effect; nearly all actives have a fitted effect of over 65% in size
# Outline: (§2)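 Cells (500-1,000/well) rested 5 h, then received compounds for 48 h; metabolically active cells were measured by CellTiter-Glo luminescence. Final concentrations spanned up to 46 µM (MIPE, 11-point) or 0.59 nM-46 µM (NPC, 8-point) in primary screens, 11-point in follow-ups.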
# [4] = qHTS of pediatric cancer cell lines to identify multiple opportunities for drug repurposing: Primary screen for NB1643 cells (AID 1347099); details: NB1643 neuroblastoma viability, CellTiter-Glo luminescence, 48 h; series mostly up to 46 µM; note: potency is the fitted concentration of half-maximal effect; nearly all actives have a fitted effect of over 50% in size
# Outline: as §1
# [5] = qHTS of pediatric cancer cell lines to identify multiple opportunities for drug repurposing: Primary screen for Rh18 cells (AID 1347102); details: Rh18 rhabdomyosarcoma viability, CellTiter-Glo luminescence, 48 h; note: potency is the fitted concentration of half-maximal effect; nearly all actives have a fitted effect of over 65% in size
# Outline: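 Cells (500-1,000/well) in growth media were settled 5 h at 37 degrees C, then given compounds for 48 h. Viability was read as CellTiter-Glo luminescence. Primary runs used MIPE at 11 points (0.78 nM-46 µM) and NPC at 8 points (0.59 nM-46 µM); follow-ups used 11 points.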
# [6] = qHTS of pediatric cancer cell lines to identify multiple opportunities for drug repurposing: Primary screen for OHS-50 cells (AID 1347103); details: OHS-50 osteosarcoma viability, CellTiter-Glo luminescence, 48 h; note: potency is the fitted concentration of half-maximal effect; nearly all actives have a fitted effect of over 40% in size
# Outline: as §2
# [7] = qHTS of pediatric cancer cell lines to identify multiple opportunities for drug repurposing: Primary screen for MG 63 (6-TG R) cells (AID 1347105); details: MG 63 (6-TG R) viability, CellTiter-Glo, 48 h; note: potency is the fitted concentration of half-maximal effect; nearly all actives have a fitted effect of over 50% in size
# Outline: as §1
# [8] = qHTS to identify inhibitors of the type 1 interferon - major histocompatibility complex class I in skeletal muscle: primary screen against the NCATS Pharmaceutical Collection (AID 1347407); details: human skeletal muscle cells, IFN-b-induced MHC-I HiBiT luminescence, 24 h; series mostly up to 45.9 µM;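 note: luminescence of HiBiT knocked into endogenous HLA-B as interferon-induced MHC class I level; % is set by controls: 0 for no effect and ±100 for the full control effect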
# Outline: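 Compounds […] were added to CRISPR-engineered HLA-B-HiBiT C25cl48 human myoblasts with 4.0 ng/ml IFN-beta. After 24 hrs at 37 C, cells were lysed and HiBiT luminescence measured.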
# [9] = target: Protein phosphatase 1D (Homo sapiens) (UniProt O15297); test: RapidFire Mass Spectrometry qHTS Assay for Modulators of WT P53-Induced Phosphatase 1 (WIP1) (AID 1347424); details: WIP1 dephosphorylation of phosphopeptide, RapidFire MS; series mostly up to 63 µM;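 note: amount of dephosphorylated VEPPL-S-QETFS peptide product formed by WIP1; plate controls were DMSO wells for no effect and GSK830371 inhibitor control at 10 µM for full effect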
# Sequence of Protein phosphatase 1D (Homo sapiens) (O15297 whole entry, looked up): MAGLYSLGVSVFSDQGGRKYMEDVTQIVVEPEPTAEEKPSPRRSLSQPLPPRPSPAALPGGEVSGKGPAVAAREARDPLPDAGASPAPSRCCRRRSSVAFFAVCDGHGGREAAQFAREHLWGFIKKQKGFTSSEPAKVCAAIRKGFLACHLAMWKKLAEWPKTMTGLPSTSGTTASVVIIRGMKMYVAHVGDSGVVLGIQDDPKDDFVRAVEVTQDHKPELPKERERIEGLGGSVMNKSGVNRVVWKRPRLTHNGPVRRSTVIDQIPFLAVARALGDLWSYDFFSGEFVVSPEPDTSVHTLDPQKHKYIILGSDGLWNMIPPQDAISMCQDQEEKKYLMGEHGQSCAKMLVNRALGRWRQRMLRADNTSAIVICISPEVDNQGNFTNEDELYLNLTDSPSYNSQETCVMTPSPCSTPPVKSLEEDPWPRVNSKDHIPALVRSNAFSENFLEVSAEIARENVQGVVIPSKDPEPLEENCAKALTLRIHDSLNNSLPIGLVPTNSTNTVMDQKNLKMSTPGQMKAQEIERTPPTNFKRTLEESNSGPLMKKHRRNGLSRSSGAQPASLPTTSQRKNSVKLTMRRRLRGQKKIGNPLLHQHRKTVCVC
# Outline: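 WIP1 (10 nM final) was preincubated 1 h at room temperature with compounds in Tris-HCl pH 7.5, 30 mM MgCl2, TCEP, EGTA, BSA; 2 uM VEPPL-pS-QETFS phosphopeptide was added for 5 min, quenched with formic acid, and dephosphorylated product quantified by RapidFire MS.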
# [10] = target: Protein phosphatase 1D (Homo sapiens) (UniProt O15297); test: Rhodamine-PBP qHTS Assay for Modulators of WT P53-Induced Phosphatase 1 (WIP1) (AID 1347425); details: recombinant WIP1, Rhodamine-PBP phosphate fluorescence, real-time; series mostly up to 57.5 µM; note: % of control where 0% means no effect
# Outline: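 Steps: enzyme with Rh-PBP sensor and compounds, room-temperature incubation of 1 hr, baseline read, addition of VEPPL-pS-QETFS (10 uM final), kinetic fluorescence reads at 525/598 nm. Activity equals final minus baseline signal.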
# [11] = Primary qHTS for inhibitors of La Crosse Virus (LACV) - induced cell death in SH-SY5Y cells (AID 1508616); details: SH-SY5Y LACV cytopathicity rescue, ATP luminescence, 6 d; series mostly up to 9.63 µM;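 note: top concentration of the series differs between compounds; 0% = infected DMSO wells and 100% = uninfected DMSO wells; higher means more rescue of cells from virus-induced death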
# Outline: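 SH-SY5Y cells (6000/well) plated 24 h, then given compounds by pin transfer and LACV at 0.01 MOI for 6 days at 37C. Viability measured by ATPLite luminescence, normalized to infected DMSO and uninfected DMSO.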
# [12] = A High-Content qHTS Against Drug Library for the Identification of Small Molecules that Inhibit DYT1 Early Onset Primary Dystonia-Associated Cell Pathology (AID 1645839; calls by dose curve); details: HEK293 Flp-In EGFP-delE TorsinA, punctate imaging, 48 h; series mostly up to 46.1 µM
# Outline: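 Readout: %pathology, the punctate EGFP-TorsinA distribution from imaging, as the primary channel and cell count as the toxicity counterscreen. HEK293 Flp-In cells expressing delE TorsinA were induced with tetracycline and treated with compound for 48 h.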
# [13] = target: Calcium and integrin-binding protein 1 (Homo sapiens) (UniProt Q99828); test: Confirmatory qHTS for Identification of Calcium Integrin Binding Protein 1 (CIB1) Competitor (AID 1508617); details: CIB1 binding competition assay, biochemical qHTS; series mostly up to 114 µM; note: % is set by controls: 0 for no effect and ±100 for the full control effect; nearly all actives have a fitted effect of over 65% in size
# Sequence of Calcium and integrin-binding protein 1 (Homo sapiens) (Q99828 whole entry, looked up): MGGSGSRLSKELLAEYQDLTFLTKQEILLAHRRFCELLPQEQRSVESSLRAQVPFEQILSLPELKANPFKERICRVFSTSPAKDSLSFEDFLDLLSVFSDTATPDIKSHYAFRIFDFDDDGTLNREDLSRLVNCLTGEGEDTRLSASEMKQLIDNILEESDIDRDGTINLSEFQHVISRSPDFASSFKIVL
# Outline: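 Binding competition between test compounds and fluorescent alphaIIb peptide for 1 uM CIB1-GST is monitored by FP at 480/540 nm. Final compound range is up to 114 uM; unlabeled peptide serves as reference competitor.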
# [14] = test system: Zika virus NS2B-NS3 protease (unlinked complex); test: Confirmatory screen GU AMC qHTS for Zika virus inhibitors (AID 1347153); details: Recombinant NS2B-NS3 protease, AMC substrate fluorescence; series mostly up to 111 µM; note: potency is the fitted concentration of half-maximal effect; nearly all actives have a fitted effect of over 70% in size
# Outline: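 Unlinked enzyme 25 nM, Tris pH 8.0/0.01% Tween 20; cpd 15 min RT, dark; + AMC substrate 10 µM (Km 18.3 µM); 340/450 nm read at t0 and 15 min; % inhibition → 4-param fit.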
# [15] = target: Rap guanine nucleotide exchange factor 3 (Homo sapiens) (UniProt O95398); test: Confirmatory qHTS for antagonist of cAMP-regulated guanine nucleotide exchange factor 3 (EPAC1) (AID 1645880); details: EPAC1 Rap1B-BODIPY-GDP exchange, fluorescence; series mostly up to 115 µM;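 note: plate controls were DMSO only for no effect and full effect of the ATA control for full effect; nearly all actives have a fitted effect of over 55% in size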
# Sequence of Rap guanine nucleotide exchange factor 3 (Homo sapiens) (O95398 whole entry, looked up): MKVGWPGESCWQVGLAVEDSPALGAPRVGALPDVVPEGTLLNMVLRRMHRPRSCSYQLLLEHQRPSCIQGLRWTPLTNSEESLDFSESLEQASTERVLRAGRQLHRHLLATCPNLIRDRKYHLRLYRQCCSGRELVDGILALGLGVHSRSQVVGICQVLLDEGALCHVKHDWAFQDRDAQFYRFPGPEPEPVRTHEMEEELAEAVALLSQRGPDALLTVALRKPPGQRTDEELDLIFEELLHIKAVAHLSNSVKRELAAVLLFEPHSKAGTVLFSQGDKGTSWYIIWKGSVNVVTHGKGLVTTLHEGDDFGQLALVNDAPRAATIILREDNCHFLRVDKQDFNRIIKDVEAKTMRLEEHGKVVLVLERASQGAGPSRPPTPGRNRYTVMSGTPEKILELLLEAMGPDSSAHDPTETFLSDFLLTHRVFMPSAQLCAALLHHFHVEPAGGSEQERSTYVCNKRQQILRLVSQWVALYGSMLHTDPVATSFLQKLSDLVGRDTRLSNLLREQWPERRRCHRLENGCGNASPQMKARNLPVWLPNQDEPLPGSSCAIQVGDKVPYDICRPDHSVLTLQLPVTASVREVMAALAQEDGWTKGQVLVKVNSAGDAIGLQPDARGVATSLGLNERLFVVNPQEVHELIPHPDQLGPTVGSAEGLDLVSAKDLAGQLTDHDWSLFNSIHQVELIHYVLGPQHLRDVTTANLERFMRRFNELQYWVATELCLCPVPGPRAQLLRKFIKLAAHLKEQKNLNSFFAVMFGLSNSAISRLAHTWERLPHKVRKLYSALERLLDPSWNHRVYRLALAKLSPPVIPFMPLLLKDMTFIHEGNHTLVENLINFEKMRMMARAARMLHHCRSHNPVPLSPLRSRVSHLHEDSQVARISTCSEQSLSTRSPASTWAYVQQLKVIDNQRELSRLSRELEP
# Outline: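 Nucleotide exchange uses 100 nM EPAC1, 250 nM RAP1B-BODIPY-GDP and 50 uM GDP, with compounds in a concentration-titration series. After 5 min at room temperature, fluorescence (480 nm ex/540 nm em) is read every 5 min for 30 min. Data are normalized to control ATA and DMSO.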
# [16] = Stat Signaling Pathway (AID 446; active = well fitted curve in either direction with a large enough effect, not every such curve was filed as active;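 note: ME-180 cervical cancer cells given 40 pM IL-6 alongside compound; SIE-controlled beta-lactamase reporter measured as 460/530 nm FRET emission ratio; % is set by controls: 0 for no effect and ±100 for the full control effect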); details: ME-180 (cervical carcinoma) SIE beta-lactamase reporter, IL-6 stimulated, 5 h; at 17.2 µM (top of the series)
# Outline: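 IL-6/STAT signaling read in ME-180 cells via an SIE beta-lactamase reporter. Stimulus was 40 pM IL-6 (its AC50) for 5 hrs, so both activation and inhibition register.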
# [17] = target: 3',5'-cyclic-AMP phosphodiesterase 4B (Homo sapiens) (UniProt Q07343); test: qHTS Assay for Inhibitors of PDE-IV (AID 607; active = well fitted activation curve with a large enough effect in the main read-out, with a control signal flat, not every such curve was filed as active; note: % of control where 0% means no effect); details: HEK293 ACTOne CNG channel cells, membrane potential fluorescence; series mostly up to 22.9 µM
# Sequence of 3',5'-cyclic-AMP phosphodiesterase 4B (Homo sapiens) (Q07343 whole entry, looked up): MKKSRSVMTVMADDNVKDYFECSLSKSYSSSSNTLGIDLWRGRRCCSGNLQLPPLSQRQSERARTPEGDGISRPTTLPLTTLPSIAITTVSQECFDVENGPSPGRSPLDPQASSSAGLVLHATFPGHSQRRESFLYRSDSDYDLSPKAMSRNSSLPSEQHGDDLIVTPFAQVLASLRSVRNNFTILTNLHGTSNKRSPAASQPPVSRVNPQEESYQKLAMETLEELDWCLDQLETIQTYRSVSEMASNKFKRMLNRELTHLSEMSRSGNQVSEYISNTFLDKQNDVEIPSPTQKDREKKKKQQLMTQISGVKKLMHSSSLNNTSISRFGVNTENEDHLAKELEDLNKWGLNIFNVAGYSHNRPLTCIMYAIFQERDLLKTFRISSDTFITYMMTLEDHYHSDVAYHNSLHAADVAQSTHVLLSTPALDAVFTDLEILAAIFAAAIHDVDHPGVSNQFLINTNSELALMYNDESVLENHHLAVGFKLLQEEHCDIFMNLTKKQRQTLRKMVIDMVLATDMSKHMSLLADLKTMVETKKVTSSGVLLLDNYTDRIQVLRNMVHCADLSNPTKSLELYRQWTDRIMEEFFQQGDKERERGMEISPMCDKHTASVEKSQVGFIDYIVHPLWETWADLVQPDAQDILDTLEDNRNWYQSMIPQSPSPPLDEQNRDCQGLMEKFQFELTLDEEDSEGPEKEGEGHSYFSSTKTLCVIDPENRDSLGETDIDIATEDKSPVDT
# Outline: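 Live HEK293 cells with a modified cyclic nucleotide-gated (CNG) channel report intracellular cAMP via membrane-potential dye fluorescence (ex 535/em 590 nm). Endogenous PDE-IV was targeted. Compounds were tested at up to 22.9 uM final; RO 20-1724 100 uM served as control.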
# [18] = target: Cytochrome P450 2D6 (Homo sapiens) (UniProt P10635); test: qHTS Assay for Inhibitors and Substrates of Cytochrome P450 2D6 (AID 891); details: recombinant CYP2D6, luciferin-ME EGE luminescence; series mostly up to 57.1 µM; note: potency is the fitted concentration of half-maximal effect; nearly all actives have a fitted effect of over 60% in size
# Sequence of Cytochrome P450 2D6 (Homo sapiens) (P10635 whole entry, looked up): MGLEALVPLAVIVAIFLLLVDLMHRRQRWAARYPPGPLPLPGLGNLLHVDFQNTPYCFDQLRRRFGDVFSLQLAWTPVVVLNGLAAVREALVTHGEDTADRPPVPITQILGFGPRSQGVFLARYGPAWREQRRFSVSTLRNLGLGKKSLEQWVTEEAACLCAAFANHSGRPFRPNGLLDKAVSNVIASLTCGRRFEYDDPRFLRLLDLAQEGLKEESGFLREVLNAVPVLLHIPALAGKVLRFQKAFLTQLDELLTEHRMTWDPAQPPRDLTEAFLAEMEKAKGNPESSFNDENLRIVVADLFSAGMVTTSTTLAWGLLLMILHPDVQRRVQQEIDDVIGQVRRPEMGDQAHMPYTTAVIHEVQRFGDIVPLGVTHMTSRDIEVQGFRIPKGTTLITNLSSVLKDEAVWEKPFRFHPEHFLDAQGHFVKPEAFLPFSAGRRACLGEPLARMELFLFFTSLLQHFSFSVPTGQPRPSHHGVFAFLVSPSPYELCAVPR
# Outline: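 Human CYP2D6 (5 nM) with 30 uM Luciferin-ME EGE (at Km) in 100 mM KPO4, compound preincubated 10 min, then NADPH regeneration system for 60 min at room temperature. Luciferin read by luminescence; normalized to 1.43 uM quinidine.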
# DIV14 = test: qHTS profiling for inhibitors of Plasmodium falciparum proliferation (AID 504749); note: potency is the fitted concentration of half-maximal effect; nearly all actives have a fitted effect of over 60% in size; details: P. falciparum in erythrocytes, SYBR Green DNA, 72 h; series mostly up to 28.7 µM
# Outline: (§3)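 Parasite proliferation within erythrocytes, 72 h exposure. Endpoint: SYBR Green I fluorescence after overnight lysis at room temperature. Controls: 0.29 uM artemisinin, DMSO.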
# DIV17 = test: as above; details: P. falciparum in erythrocytes, SYBR Green DNA, 72 h; series mostly up to 28.7 µM
# Outline: as §3
smiles,measurement,setting,value
CCN(CC)c1ccc(C(=C2C=CC(=[N+](CC)CC)C=C2)c2cc(S(=O)(=O)O)ccc2S(=O)(=O)[O-])cc1,outcome,[1],inactive
same,Potency,[2],21.1 µM (active)
same,Potency,[3],3.86 µM (active)
same,Potency,[4],21.1 µM (active)
same,Potency,[5],11.9 µM (active)
same,Potency,[6],17.4 µM (active)
same,Potency,[7],16.8 µM (active)
same,outcome,[8],inactive
same,outcome,[9],inactive
same,outcome,[10],inactive
same,outcome,[11],inactive
same,outcome,[12],inactive
CN(C)CCCCCCNC(=O)c1cccc(-c2cc(O)c3ncccc3c2)c1,outcome,[13],inactive
O=C(O)c1ccc(O)c2ncc(N3CCCN(CCc4cccc5ccccc45)CC3)cc12,Potency,[14],49.4 µM (active)
C#C[C@]1(OC(C)=O)CC[C@H]2[C@@H]3CCC4=CC(=O)CC[C@@H]4[C@H]3CC[C@@]21C,Potency,[15],inactive
CCOC(=O)CCC(=O)O[C@H]1[C@H](O[C@@H]2[C@@H](C)[C@H](O[C@H]3C[C@@](C)(OC)[C@@H](O)[C@H](C)O3)[C@@H](C)C(=O)O[C@H](CC)[C@@](C)(O)[C@H](O)[C@@H](C)C(=O)[C@H](C)C[C@@]2(C)O)O[C@H](C)C[C@@H]1N(C)C,"activity, negative = inhibition",[16],1.81% (inactive)
COc1cc(/C=C(\C#N)C(N)=O)cc(CSc2nc3ccccc3s2)c1O,Potency,[17],inactive
same,Potency,[18],0.0251 µM (active)
CN1CCN(CCC=C2c3ccccc3Sc3ccc(S(=O)(=O)N(C)C)cc32)CC1,Potency,DIV14,8.49 µM (active)
same,Potency,DIV17,9.53 µM (active)
